The values below come from the supplement of paper PMC4723716.

± gives the uncertainty stated by the source. The full ranking holds about 9,900 compounds; the median of “viability index relative to DMSO control” is about 1, and the lowest 2% start at about 0.85. Many of the other results were omitted from the sample, so the lowest values are more common in it than they were.

In the assay the test system is Plasmodium falciparum NF54 stage V gametocytes. Nature of the assay: viability index relative to DMSO control (fraction); higher = less gametocyte killing. The following applies: 2.5 µM, library set: Broad Institute DOS, incubation time: 72 h. As to the method:
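Broad DOS informer set and blood-stage-active DOS compounds screened in duplicate at 2.5 µM against P. falciparum NF54 stage V gametocytes with the serum-free one-step SaLSSA (1536-well): 72 h at 37 °C under low oxygen, then saponin lysis and MitoTracker Red CMXRos staining, with high-content imaging. Viability index = viable-object count divided by the plate mean of DMSO wells (0 = killed, about 1 = inactive).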
`C/C=C/c1ccc([C@@H]2[C@@H]3CN(C(=O)C4CCOCC4)C[C@H]2N3)cc1` had a viability index of 1.06 ± 0.011.

`O=C1CNC[C@H]2[C@H](c3ccc(Br)cc3)[C@H](CO)N12` yielded a viability index of 1.05 ± 0.023.

In turn, `O=C1CNC[C@H]2[C@@H](c3ccc(Br)cc3)[C@H](CO)N12` returned a viability index of 0.837 ± 0.14.

Compound `O=C(Cc1ccncc1)N1CCCCN2[C@@H](CO)[C@H](c3ccc(C#Cc4ccccc4F)cc3)[C@@H]2C1` came in with a viability index of 0.84 ± 0.22.

With `O=C(Cc1ccncc1)N1CCCCN2[C@@H](CO)[C@@H](c3ccc(C#Cc4ccccc4F)cc3)[C@@H]2C1`, the viability index came out at 0.964 ± 0.047.

`C[C@@H]1CN([C@@H](C)CO)C(=O)CCCn2cc(nn2)CO[C@@H]1CN(C)C(=O)Oc1ccc2ccccc2c1` came in with a viability index of 1.05 ± 0.019.

As to `O=C(O)C[C@@H]1CC[C@H]2NC[C@@H](O)COC[C@@H]2O1`, the viability index worked out at 1.13 ± 0.034.

Take `COc1cccc(-c2ccc([C@H]3[C@@H](CO)N4CCCCN(C(=O)Cc5ccncc5)C[C@H]34)cc2)c1`: the viability index worked out at 1.06 ± 0.046.

The compound `O=C(Cc1ccncc1)N1CCCCN2[C@H](CO)[C@@H](c3ccc(C#Cc4ccccc4F)cc3)[C@@H]2C1` registered a viability index of 0.9619 ± 0.0014.

For the compound `O=C1CNC[C@@H]2[C@H](c3ccc(Br)cc3)[C@H](CO)N12`, the viability index turned out to be 0.992 ± 0.074.
